AMA1-RON2 inh – disrupts binding of P. falciparum AMA1 to RON2. AlphaScreen AMA1-biotinylated RON2 peptide binding. Potency, µM (titrated, usually from 58.2 µM), for inactives: at the top dose activity change, negative = inhibition, usual class: inhibitors. actives 0.2% (n = 360,000); active = well fitted inhibition curve with a large enough effect; inconclusive = small, poorly fitted or top-dose-only effect; inactive = no such curve, though single readings can be large or run the other way;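 also: potency is read from the fitted curve at half-maximal effect; 0% = vehicle wells and -100% = peptide control; nearly all actives have a fitted effect of over 45% in size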
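AMA1 (3D7) with his tag at 25 nM final met compounds first, then biotinylated RON2 peptide at 25 nM; detection used donor plus acceptor beads, 10 µg/mL apiece, read by AlphaScreen after 30 min at room temperature.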
Cycloheximide cs – counter-screen for Shiga toxin inhibitors: cycloheximide protein synthesis inhibition. actives 12% (n = 300,000). max response, %. cell reporter, cycloheximide protein synthesis inhibition counterscreen; in the data active = max response mostly above about 13%, no sharp cut-off; inactive = mostly below about 14%; also: read at 38.3 µM for the half of the compounds with a filed dose; 0% is about no effect
Lassa entry inh – blocks Lassa virus binding to or entry into cells | Lassa virus pseudotype entry inhibition, cell reporter | Potency, µM (titrated, usually from 37.9 µM), without a hit: top-dose activity change, negative = inhibition, usual class: inhibitors | actives 1.2% (n = 300,000); calls by dose curve; tested in HEK293 cells; also: potency is read from the fitted curve at half-maximal effect; % is scaled to controls: 0 for no effect and ±100 for the full control effect; nearly all actives have a fitted effect of over 50% in size
MARV entry inh – blocks Marburg virus binding to or entry into cells; Marburg virus pseudotyped entry inhibition, cell reporter; Potency, µM (titrated, usually from 37.8 µM), for the others: at the top dose activity change, negative = inhibition, hits mostly inhibitors; actives 1.8% (n = 300,000); AID 540276; calls by dose curve; tested in HEK293 cells; also: potency is read from the fitted curve at half-maximal effect; % is scaled to controls: 0 for no effect and ±100 for the full control effect
Shiga toxin inh – Shiga toxin inhibition; Vero cells, Shiga toxin protein synthesis inhibition reporter; inhibition, % at 38.7 µM; actives 9.2% (n = 290,000); in the data active = inhibition mostly above about 28%, no sharp cut-off; inactive = mostly below about 43%; also: 0% is about no effect
* = called active by the depositor; ? = inconclusive; / = no result given; [ ] = remark or other dose. This excerpt belongs to a sample that is enriched for hits.

SMILES | AMA1-RON2 inh | Cycloheximide cs | Lassa entry inh | MARV entry inh | Shiga toxin inh
C/C(=N\NC(=O)c1ccc(Cl)cc1)c1ccccn1 | -87% | 40* | 1.3µM* | 0.89µM* | 85*
CC(C)N(C(=S)Nc1ccc(S(=O)(=O)N2CCOCC2)cc1)c1ccccc1 | -1% | / | -4%[46.1 µM] | 1%[46.1 µM] | /
CCN1CCN(C(=O)c2ccc(-c3nc4ccccc4s3)s2)CC1 | 4% | 42* | / | / | 103*
C[C@@H]1CC[C@H]2C(=O)O[C@@H](COc3ccc(C(C)(C)C)cc3)CN2[C@H]1c1ccc(Br)cc1 | / | / | -26%[14.3 µM] | ? | /
COc1ccc(N2C(=O)/C(=C/c3cccs3)NC2=S)cc1 | 10% | -1 | 0% | ? | 22*
Cc1ccc(C2=NN(C(=O)c3cccs3)C(c3ccccc3O)C2)cc1 (centres undefined) | -2% | 22* | -7%[46.1 µM] | ? | 22
COCCn1c(-c2ccc(-c3ccc([N+](=O)[O-])cc3Br)o2)nc2c1c(=O)[nH]c(=O)n2CC(C)C | -7% | -2 | ? | ? | 17
CC1(C(=O)Nc2ccccc2)CCN1C(=O)CCc1ccc(Cl)cc1Cl (centres undefined) | 7% | / | / | / | /
CCN(Cc1ccc(OC)c(F)c1)C(=O)/C=C/c1ccc(S(=O)(=O)N2CCOCC2)cc1 | 2% | / | / | / | /
C=CCNc1oc(-c2ccc(OCC)cc2)nc1C#N | -6% | 15* | ? | 11% | 63*
CCOC(=O)c1cc(NC(=O)Nc2ccccc2Cl)c(C)nc1C | 5% | 1 | ? | ? | 24
NC(=NC(=O)c1ccc(Cl)cc1)N1N=CCC1c1ccccc1 (centres undefined) | -5% | 1 | ? | ? | -4
CN(C)/C=N/C(=S)Nc1ccc(Br)cc1F | 32% | 49* | ? | -27% | 52*
CCC(=O)Nc1ccc(-c2ccc(N3CCC(C)CC3)nn2)cc1 | -2% | 29* | / | / | 76*
CCN(CCn1cccn1)C(=O)CCc1nnc(C2CCCCC2)o1 | -1% | 12* | / | / | 38*
CCN(CC(=O)Nc1c(F)cccc1F)C(=O)C1COc2ccccc2O1 (centres undefined) | 25% | / | 7% | ? | /
c1nc(Nc2ccc(N3CCOCC3)cc2)c2ccsc2n1 | ? | 50* | 7% | 6%[46.1 µM] | 69*
O=C(COC(=O)CCC(=O)c1ccc(F)cc1)Nc1ccc(Cl)cn1 | -6%[11.6 µM] | / | 13% | -6% | /
COc1ccc(S(=O)(=O)N2CCCC(C(=O)Nc3ccc(OC)c(OC)c3)C2)cc1 (centres undefined) | 20% | -2 | -23% | -23% | 0
CC(=O)Nc1ccc(C(=O)CSc2nnc3cc(C)c4ccccc4n23)cc1 | / | / | 10%[46.1 µM] | 4%[46.1 µM] | /
Cc1cc(C(=O)Nc2cccc3ccccc23)n(-c2ccccc2)n1 | 9% | 8 | -29%[46.1 µM] | -8%[46.1 µM] | 22
O=C1C=C(N2CCCCC2)c2ccccc2C1=O | -7% | / | 8.9µM* | ? | /
O=C1Nc2cnc(Cl)nc2Nc2ccccc21 | -2% | / | / | / | /
CCOc1ccc(N(CC(=O)Nc2ccc(C)cc2C)S(C)(=O)=O)cc1 | 6% | 9 | / | / | 6
CCN(CC)CCN1c2ccccc2Sc2ccc3ccccc3c21 | -2% | -3 | 11%[46.1 µM] | 10µM* | -6
SMILES | AMA1-RON2 inh | Cycloheximide cs | Lassa entry inh | MARV entry inh | Shiga toxin inh
CCOC(=O)[C@@H](CC(=O)O)N1CCCCC1 | / | / | / | 2% | /
CCOC(=O)CSC1=NC(=O)/C(=C\c2ccc(Cl)cc2)S1 | -18% | 34* | -12% | 1% | 104*
O=C(NCc1csc(-c2cccs2)n1)c1cccc(Cl)c1 | 2% | 14* | ? | 15%[46.1 µM] | 54
CS(=O)(=O)N1N=C(c2ccco2)CC1c1ccc(Cl)cc1 (centres undefined) | -10% | 30* | -2% | ? | 18
COc1cc2ccccc2cc1C(=O)Nc1ccc2oc(=O)ccc2c1 | -3% | 5 | -8% | ? | -5
CSc1ccccc1OCc1cc(C(=O)NCc2cnc(C)cn2)no1 | 11% | 7 | -1% | 20% | -5
Cc1nc(N2CCOCC2)c2c(C(=O)N(C)Cc3ccccc3)c(C)oc2n1 | / | / | 8%[46.1 µM] | / | /
Cc1sc(NC(=O)/C=C/c2ccc3c(c2)OCO3)nc1-c1ccccc1 | -1% | -1 | ? | ? | 11
CCCc1cc(C(=O)N(C2CCCCC2)C2CCCCC2)no1 | 5% | -1 | / | / | -5
O=C(CCc1nc(-c2ccc(Cl)cc2)no1)NC1CCCCC1 | 17% | -4 | -19% | 14% | -6
CCOC(=O)c1c(C)[nH]c(C(=O)OCc2ccccc2F)c1C | -4% | 50* | 10µM* | ? | 115*
O=C(Cc1ccccc1)c1nnc(-c2ccccc2)o1 | 2% | 14* | -2% | ? | 25
O=C(O)CN1C(=O)/C(=C\c2cccc(OCc3ccc(Cl)cc3Cl)c2)SC1=S | -7% | 22* | -12%[46.1 µM] | 25%[46.1 µM] | 68*
O=C(N/N=C/c1ccc2c(c1)OCO2)c1cc(-c2ccc(F)cc2)nc2ccccc12 | -5% | 50* | 0.58µM* | ? | 92*
CC1CCCN(S(=O)(=O)c2cc3c4c(c2)CC(=O)N4CCC3)C1 (centres undefined) | / | / | -5%[46.1 µM] | / | /
CCc1ccccc1NC(=O)c1cnc2sc(N3CCCC3)nn2c1=O | / | / | 30%[46.1 µM] | / | /
COc1ccccc1-n1c(O)c(/C=N/NC(=S)Nc2ccccc2)c(=O)[nH]c1=S | 97% | 22* | / | / | 32
C/C(=N/NC(=O)C(C)n1nc(C)c([N+](=O)[O-])c1C)c1ccc(OCC(N)=O)cc1 (centres undefined) | 22% | -2 | 1%[46.1 µM] | 9%[46.1 µM] | 15
COc1ccc(C(=O)NC(=S)Nc2ccc3[nH]c(=O)[nH]c3c2)c(OC)c1 | 17% | 21* | / | / | 35
Cn1c(N)c(C(=O)N/N=C/c2ccccc2)sc1=S | -6% | -1 | -2% | ? | -4
CCCSC1=N/C(=C\C=C\c2ccco2)C(=O)S1 | 11µM* | 16 | -6% | -13% | 1
O=C(Nc1ccc2c(c1)OCO2)c1cccs1 | 3% | 61* | ? | ? | 197*
S=C(NCCNC(=S)Nc1ccccc1Cl)Nc1ccccc1Cl | 37% | 0 | ? | ? | 20
CCOC(=O)C1(C)CCCN(C(=O)c2ccc(OC)cc2)C1 (centres undefined) | 10% | / | / | / | /
Cc1nc(-c2ccc([N+](=O)[O-])cc2)nc2[nH]ccc(=O)c12 | -11% | 30* | / | / | 36
c1ccc(OCc2nc(-c3ccncc3)no2)cc1 | 22% | 50* | ? | 1% | 110*
Cc1ccc(CNC(=O)Cc2ccc(-c3ccccc3)cc2)cc1 | 4% | 7 | -30% | ? | -13

From PubChem
